An excerpt weighted towards active compounds, which were near 19% of everything screened.
KB-3-1 tox = kills parental KB-3-1 adenocarcinoma cells | 1.4% of 400,000 active | Potency, µM (highest dose often 46.1 µM), actives largely listed as cytotoxic | KB-3-1 viability, CellTiter-Glo ATP luminescence, 72 h; also: nearly all actives have a fitted effect of over 60% in size
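Cytotoxicity measured as CellTiter-Glo luminescence after 72 h at 37 C. Compound titrations were pinned onto drug-naive KB-3-1 parental adenocarcinoma cells grown in DMEM with 10% FBS, and normalized data fitted to concentration-response curves.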
HT1080 IDH1KD tx = HT-1080 IDH1 knockdown cell toxicity (counter line) | HT-1080 IDH1 knockdown viability, ATP luminescence, 48 h | 2% of 360,000 active | Potency, µM (titrated, usually from 46.1 µM), without a hit: top-dose activity, negative = toxicity, actives largely listed as cytotoxic | AID 686971;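 also: 0% = DMSO wells and -100% = cell-free medium wells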
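IDH1KD HT-1080 cells, 750/well, RPMI + 5% FBS; compound pinned after 2 h settling; 48 h, 37 °C; CellTiter-Glo luminescence; % activity normalised to DMSO and no-cell wells; curves fitted, classed by r2 and efficacy.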
HT1080-NT tox = kills 2HG-producing HT-1080-NT fibrosarcoma cells; HT-1080-NT fibrosarcoma viability, CellTiter-Glo ATP luminescence, 48 h; AID 686970; Potency, µM (series often up to 46.1 µM), for the others: at the top dose activity, negative = less viability, most hits filed as cytotoxic; 1.6% of 360,000 active;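 also: NT is the 2HG producing partner of a matched IDH1 knockdown line; 0% = DMSO-treated cells and -100% = media-only wells without cells; nearly all actives have a fitted effect of over 55% in size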
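Toxicity toward the 2HG-producing NT line was scored as %Activity, normalised to DMSO and no-cell wells, from CellTiter-Glo luminescence after 48 hours' treatment.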
TDP1 cell CPT = DT40-hTDP1 cell growth loss with CPT; 12% of 420,000 active; AID 686979; chicken DT40 Tdp1-/-;hTDP1 cells + 20 nM CPT, ATP luminescence, 48 h; Potency, µM (top dose mostly 46.2 µM), for the others: top-dose activity change, negative = growth inhibition, usual class: inhibitors; also: nearly all actives have a fitted effect of over 55% in size
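Chicken DT40 Tdp1-/- cells complemented with human TDP1, 400 cells/well, exposed to compounds plus 20 nM camptothecin for at least 48 h at 37 C; viability read as ATP content by CellTiter-Glo luminescence.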
DT40 TDP1 no CPT = qHTS for Inhibitors of human tyrosyl-DNA phosphodiesterase 1 (TDP1): qHTS in cells in absence of CPT; DT40 Tdp1-/- hTDP1 cells, no CPT, ATP luminescence, 48 h; Potency, µM (top dose mostly 46.2 µM), for the others: at the highest dose activity change, negative = growth inhibition, most hits filed as inhibitors; 15% of 420,000 active; also: nearly all actives have a fitted effect of over 55% in size
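Stably hTDP1-transfected Tdp1-null chicken DT40 cells were treated with library compounds minus camptothecin and grown for at least 48 hr at 37 °C, after which cellular ATP was quantified by luminescence.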
KB-V1 cytotox = kills drug-selected multidrug resistant KB-V1 cells. Potency, µM (series often up to 46.1 µM), actives largely listed as cytotoxic. AID 1347076. 3.4% of 400,000 active. KB-V1 MDR cells viability, CellTiter-Glo, 72 h; also: nearly all actives have a fitted effect of over 60% in size
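KB-V1 MDR subline cells in DMEM (phenol-red free, 10% FBS) exposed to compounds in qHTS concentration series for 72 h at 37 degrees C. Viability read by CellTiter-Glo luminescence; concentration-effect curves fitted after normalization and correction.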
Numbers without * were called inactive; i = inactive; ? = inconclusive; · = no result shown; [ ] = another dose, or the depositor's remark. Calls follow the shape of the dose curve; as a rule, active = well fitted curve in the direction sought with a large enough effect; inconclusive = small, poorly fitted or top-dose-only effect, or another doubt; inactive = no such curve, though single readings can be large; an effect the other way counts as inactive or inconclusive. Unless noted, % is scaled to controls: 0 for no effect and ±100 for the full control effect; potency is read from the fitted curve at half-maximal effect.

SMILES	KB-3-1 tox	HT1080 IDH1KD tx	HT1080-NT tox	TDP1 cell CPT	DT40 TDP1 no CPT	KB-V1 cytotox
CC(Oc1ccc(C(=O)c2ccc(F)cc2)cc1)C(=O)N1CCOCC1 (stereo not drawn)	i	2%	-2%	-4%	-18%	?
CCOC(=O)c1ccc(S(=O)(=O)N2CCC(C(=O)NCC3COc4ccccc4O3)CC2)cc1 (stereo not drawn)	i	-3%	-7%	21µM*	23µM*	i
NC(=O)SCC(=O)Nc1ccc(Cl)c(Cl)c1	i	?	-20%	9.2µM*	23µM*	i
O=C(C1CCN(S(=O)(=O)c2ccccc2)CC1)N1CCCCCC1	i	0%	0%	10%	2%	i
O=C(Nc1ccc(S(=O)(=O)N2CCc3ccccc32)cc1)c1ccc2c(c1)OCO2	i	?	?	?	?	5.2µM*
COc1cc(OC)c2nc(C)c3c(c2c1)N(c1ccc(O)cc1)CC3	?	3%	?	?	16µM*	i
Cc1cc(N/N=C/c2cccc([N+](=O)[O-])c2)nc(-n2nc(C)cc2C)n1	?	15%	0%	4.1µM*	3.7µM*	?
CCOC(=O)c1cnc(SCc2nc(N)nc(Nc3ccccc3)n2)nc1N	?	-18%	-18%	16µM*	16µM*	?
CC(C)(C)c1ccc(OCCn2c(CCNC(=O)C3CCCCC3)nc3ccccc32)cc1	?	·	·	11µM*	3.2µM*	?
COc1cccc(-c2nc3cc4c(cc3cc2CN(C(=O)c2cc(C)nn2C)C2CC2)CCC4)c1OC	·	·	·	4.1µM*	16µM*	·
COc1cccc(OCC(=O)NCC2CCCO2)c1 (stereo not drawn)	i	0%	-1%	2%	12%	i
Cc1ccc(-n2nc(C)c(=O)c(-c3ccccc3)c2NC(=O)C(C)C)cc1	i	16%	19%	0%	-6%	i
CSc1cccc(Nc2nc3c(S(=O)(=O)c4ccccc4)nnn3c3ccc(Cl)cc23)c1	i	·	·	?	?	i
CCn1nnc2c(N3CCCC3)ncnc21	·	16%	5%	?	?	·
CC(=O)NCCOC(=O)c1nn(Cc2ccccc2)c(=O)c2ccccc12	i	-4%	-22%	-21%	?	i
O=C(Cn1ncc2c(=O)oc3ccccc3c21)NCc1ccc(Cl)cc1	i	·	·	-1%	-6%	i
CCOC(=O)N1CCC(N(CCOC)C(=O)Nc2ccc(Cl)cc2)CC1	i	16%	13%	?	15µM*	?
COCCCNc1ncnc2ccc(C)cc12	i	-28%	-14%	16µM*	18µM*	?
CC1CCN(CCCNC(=O)c2ccc3c(=O)n(Cc4ccc(Cl)cc4)c(=S)[nH]c3c2)CC1	?	-9%	-8%	?	?	?
Fc1ccc(Br)cc1C1C=C(c2cccnc2)Nc2ncnn21 (stereo not drawn)	?	-6%	-7%	16µM*	16µM*	i
Cc1nc(C(F)(F)F)c(C(=O)NC(=O)Nc2ccc(OC(F)(F)F)cc2)s1	i	-3%	-1%	?	?	16µM*
NC(C(=O)O)C(c1ccccc1)C(F)F (stereo not drawn)	i	1%	-4%	-3%	7%	i
Cc1ccc(C(=O)NCc2ccc(N(C)C)cc2)cc1NC(=O)c1nsc2ccccc12	i	·	·	?	16µM*	i
Cc1oc2ccc(O)c(CN3CCOCC3)c2c1C(=O)Nc1cccc(C(F)(F)F)c1	i	·	·	16µM*	?	i
CCS(=O)(=O)N1CCc2cc(C(=O)Nc3cccc(NC(C)=O)c3)ccc21	i	·	·	?	?	i
SMILES	KB-3-1 tox	HT1080 IDH1KD tx	HT1080-NT tox	TDP1 cell CPT	DT40 TDP1 no CPT	KB-V1 cytotox
COc1ccc(OCC(=O)Nc2ccc(N3CCN(C(=O)c4ccccc4)CC3)c(Cl)c2)cc1	i	-9%	-14%	?	12µM*	?
O=C(CCC(=O)c1ccc(F)cc1)Nc1ccc(Cl)cc1	i	·	·	2%	-15%	i
CC(C)c1ccc(S(=O)(=O)Nc2ccc(N3CCOCC3)cc2)cc1	i	-11%	-19%	0%	?	i
Cc1c(C(=O)N2CCCC2)sc2ncnc(NCCN(C)C)c12	·	·	·	-3%	-11%	·
CCOC(=O)c1ccccc1NC(=O)CSc1cn(CC(=O)N2CCOCC2)c2ccccc12	·	·	·	-27%	-22%	·
CCCOC(=O)c1c(-c2ccccc2)nc(CC)c(C(=O)SCC)c1CCC	i	-13%	8%	?	16µM*	?
Cc1nn(-c2ccccc2)c(N2CCCC2)c1/C=N/NC(=O)c1ccccc1O	i	?	-27%	?	?	i
CCOC(=O)C1=CCN(S(=O)(=O)c2ccc(Br)cc2)C1c1ccccc1 (stereo not drawn)	?	-17%	-12%	-26%	?	?
CC(C)(C)c1ccc(O)c(N=Cc2cc3c(cc2[N+](=O)[O-])OCO3)c1	i	-1%	-21%	?	16µM*	i
CCC(C)NC(=O)CSc1nc2c(sc3ccccc32)c(=O)n1Cc1ccccc1Cl (stereo not drawn)	i	·	·	?	3.3µM*	i
CCCc1cc(=O)n2[nH]c(C)c(-c3ccc(OC)cc3)c2n1	i	-1%	-1%	?	-21%	i
Cc1ccc(S(=O)(=O)N(C)CCCC(=O)Nc2ccncc2)cc1	i	-10%	-5%	10µM*	13µM*	i
CCN(C(=O)c1ccc(C(=O)N(CC)c2ccccc2C)cc1)c1ccccc1C	i	·	·	?	16µM*	i
CC(=O)N1CCN(C(=O)COC(=O)c2oc3ccccc3c2C)CC1	i	2%	12%	-3%	0%	i
COc1ccc2c(c1)OC(C)CN(CCNC(=O)C1CCOC1)C2 (stereo not drawn)	·	·	·	4%[9.04 µM]	14%	·
Cc1sc2ncnc(N3CCC(C(=O)Nc4ccc(Cl)c(Cl)c4)CC3)c2c1C	?	-2%	-2%	?	?	i
COc1cc(N2C(=O)CSC23C(=O)N(Cc2cccc(F)c2)c2ccccc23)cc(OC)c1OC (stereo not drawn)	i	·	·	·	·	i
CCOc1cc2[nH]c(=S)n(Cc3ccc(C(=O)NCCCN4CCOCC4)cc3)c(=O)c2cc1OCC	i	12%	12%	?	18µM*	i
FC(F)(F)C(F)(F)C(F)(F)c1nc2nc(Cl)c(Cl)nc2[nH]1	i	-16%	-17%	?	16µM*	i

Screens deposited in PubChem BioAssay by National Center for Advancing Translational Sciences (NCATS).
